Laboratory results reported in PubChem BioAssay (NCI).
The panel holds about 83,000 compounds, 20% with a hit somewhere; the sample as a whole holds those more often.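 48-hour exposure, single concentration, 96-well plates; percent growth endpoint where 0 means no net growth. Active: below 10.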 Unmarked numbers belong to inactive results. Active and inactive are the calls of the source.

Tested on: NCI-H322M lung
Experiment: NCI-60 one-dose screen, 48 h (100 = growth as untreated, 0 = no growth, -100 = all killed)
Details: 10 µM unless noted
Description: Growth inhibition of the NCI-H322M human Non-Small Cell Lung tumor cell line is measured as a screen for anti-cancer activity. Cells are grown in 96 well plates and exposed to the test compound for 48 hours. Compounds are tested at a single concentration, which is 10^-5 M for most compounds. The reported endpoint is percent growth (GI% or GIPRCNT), where numbers from 0 - 100% represent growth inhibition, and numbers from -100% - 0 represent cell death. For example, a value of 40 represents 60% growth inhibition. A value of 0 means no net growth occurred over the course of the experiment. A value of -40 indicates 40% of cells at the beginning of the experiment died by the end of the experiment. A value of -100 means all cells are dead at the end of the experiment.
NCI-60 Human Tumor Cell Lines Screen was performed using the standard one-dose NCI protocol, which is described in more detail at https://dtp.cancer.gov/discovery_development/nci-60/default.htm.
Compounds with GIPRCNT values below 10 were considered active. Activity score was based on GIPRCNT using the following formula: […]
Score is 0 for GIPRCNT values of 100 or above, 50 for GIPRCNT values of 0, and 100 for GIPRCNT values of -100.

| Structure (SMILES) | growth |
| --- | --- |
| COc1cc2nc(-c3ccc(Cl)cc3)cc(OCCCN3CCCCC3)c2cc1OC | 63.1% |
| COc1cc(OC)cc(C(=O)C[n+]2cccc3cc[nH]c32)c1 | 93.1% |
| COc1cc(/C=N/O)nc(-c2ccccn2)c1 | 23.9% |
| COc1cc2c(=O)n(CCN(C)C)c3c4cc5c(cc4ccc3c2cc1OC)OCO5 | -15.7% (active) |
| N=C(N)c1ccc(OCCCCCCCCCCOc2ccc(C(=N)N)cc2)cc1 | -99% (active) |
| COc1ccc(/C=C/C(=O)Nc2cc(/C=C\c3cc(OC)c(OC)c(OC)c3)cc(OC)c2OC)cc1OC | 42.3% |
| CCN1Cc2nc3sc(C)c(C)c3c(=O)n2C=C1C | 69% |
| O=[N+]([O-])c1ccc(N=Nc2cc(S(=O)(=O)O)c3cccc(S(=O)(=O)O)c3c2O)cc1 | 80.7% |
| C=C1C(=O)O[C@H]2[C@H]1CC/C(COC(=O)NCc1c[nH]c3ccc(F)cc13)=C\CC[C@@]1(C)O[C@@H]21 | 80.9% |
| C#Cc1cccc(NC(=O)Nc2cccc(NC(=O)CCl)c2)c1 | 88.9% [8.25 µM] |
| O=C1c2cccc3c(-c4ccc5c(c4)ncn5C4CCCCC4)ccc(c23)C(=O)N1c1nc2ccccc2s1 | 91.7% |
| COc1cccc2c1c1nc3cc(C)c(C)cc3nc1n2CCN(C)C | 24.7% |
| COC(=O)C1=C(C(=O)ON)C2C=CC1(C(Cc1ccccc1)Nc1ccccc1)O2 (stereo not given) | 93.3% |
| O=C(Cn1c(C(=O)c2ccccc2)nc2ccccc21)c1ccc(F)cc1 | 75% |
| O=C(/C(=C\c1ccc([N+](=O)[O-])cc1)S(=O)Cc1ccc(Cl)cc1)c1ccc(Cl)cc1 (stereo not given) | 89.5% |
| Oc1c(Cl)cc(Cl)c(Cl)c1CNCCNCc1c(O)c(Cl)cc(Cl)c1Cl | 21.8% |
| COc1ccc(C(=O)c2cc(C)c(OC)c(C)c2)c(OC)c1N(C(=O)CCl)C(=O)CCl | 36.2% |
| C=C1C(=O)O[C@H]2[C@H]1CC/C(COC(=O)NCC(C)c1ccc(CC(C)C)cc1)=C\CC[C@@]1(C)O[C@@H]21 (stereo not given in full) | 87% |
| Cc1ccc(C(=O)/C(=C/c2ccc([N+](=O)[O-])cc2)SCc2ccc(Cl)cc2)cc1 | 75.5% |
| O=C(N/N=C/c1cc2ccccc2n2nnnc12)Nc1ccccc1 | 105% |

| Structure (SMILES) | growth |
| --- | --- |
| COc1cc(/C=N/NC(=O)c2cnn3c2NC(c2ccccc2)C3)ccc1OCc1ccccc1 (stereo not given) | 28.6% |
| C=C1C(=O)O[C@H]2[C@H]1CC/C(C(=O)NCCCCCNC(=O)/C1=C/CC[C@@]3(C)O[C@H]3[C@H]3OC(=O)C(=C)[C@@H]3CC1)=C\CC[C@@]1(C)O[C@@H]21 | 93.9% |
| COc1ccc(C(C)=O)c(OC)c1 | 124% |
| C=C1C(=O)O[C@H]2[C@H]1CC/C(CNC(=O)/C=C/c1cccc(OC)c1)=C\CC[C@@]1(C)O[C@@H]21 | 72.6% |
| O=C1Nc2cc(-c3cccc(O)c3)ccc2/C1=C/c1ccc[nH]1 | 21.8% |
| N#C/C(=C\c1c(-c2ccccc2)[nH]c2ccccc12)C(=O)c1ccc(Cl)cc1 | 61.8% |
| Nc1n[nH]c2cccc(C#Cc3cccc(C(=O)Nc4cc(CN5CCOCC5)cc(C(F)(F)F)c4)c3)c12 | 62.1% |
| CCCOC(=O)N[C@H]1CCc2cc(OC)c(OC)c(OC)c2-c2ccc(SC)c(=O)cc21 | 32.7% |
| OC(c1cccc(C(F)(F)F)c1)c1cnccc1NC1CCCCC1 (stereo not given) | 90.2% |
| COc1cc2c(c(OC)c1OC)CCC(c1cccc(NC(=O)c3cccc(Br)c3)c1)O2 (stereo not given) | 98.5% |
| CCOC(=O)c1cc(C#N)n2ccc3ccccc3c12 | 98.1% |
| Cc1cc(Cl)nc(N(CCNc2ccnc3cc(Cl)ccc23)Cc2ccccn2)n1 | 63.6% |
| COc1cc(C2=C(c3cn(C)c4ccccc34)COC2=O)cc(OC)c1OC | 26.6% |
| COc1cc2nc(-c3ccc(Cl)cc3)cc(OCCCN3CCC(O)CC3)c2cc1OC | 58.3% |
| Oc1ccc(OCCOc2ccc(O)cc2)cc1 | 82.1% |
| Cc1ccc(-c2[nH][nH]c(=O)c2-c2nc3ccccc3s2)cc1 | 105% |
| CCCC/C=N/NC(=S)NCc1ccccc1 | 105% |
| CCOc1ccc(/C=N/Nc2cc(C)nc3ccc(Br)cc23)cc1 | 93.5% |
| CN(C)CCC(=O)c1ccc([N+](=O)[O-])cc1 | 104% |
| C=C1C(=O)O[C@H]2[C@H]1CC/C(CNS(=O)(=O)c1cccc3ccccc13)=C\CC[C@@]1(C)O[C@@H]21 | 91.2% |
